The supplement of paper PMC3150612
± gives the standard deviation of the averaged measurements.

How the values were obtained:
Drosophila melanogaster [1] = assay: olfactory response index (dipstick assay) (fraction of flies (RI; 1 aversion, 0.5 indifferent, 0 attraction)); higher = stronger aversion to the odorant; conditions: odorant concentration: 1% v/v, male
Drosophila melanogaster [2] = assay: as above; conditions: odorant concentration: 1% v/v, female
[3] = genotype (tubulin-GAL4 x UAS-RNAi line; control = progenitor): A5
[4] = genotype (tubulin-GAL4 x UAS-RNAi line; control = progenitor): control
[5] = genotype (tubulin-GAL4 x UAS-RNAi line; control = progenitor): obp 18a
[6] = genotype (tubulin-GAL4 x UAS-RNAi line; control = progenitor): obp 22a
[7] = genotype (tubulin-GAL4 x UAS-RNAi line; control = progenitor): obp 28a
[8] = genotype (tubulin-GAL4 x UAS-RNAi line; control = progenitor): obp 56a
[9] = genotype (tubulin-GAL4 x UAS-RNAi line; control = progenitor): obp 56c
[10] = genotype (tubulin-GAL4 x UAS-RNAi line; control = progenitor): obp 56f
[11] = genotype (tubulin-GAL4 x UAS-RNAi line; control = progenitor): obp 57a
[12] = genotype (tubulin-GAL4 x UAS-RNAi line; control = progenitor): obp 57b
[13] = genotype (tubulin-GAL4 x UAS-RNAi line; control = progenitor): obp 58c
[14] = genotype (tubulin-GAL4 x UAS-RNAi line; control = progenitor): obp 59a
[15] = genotype (tubulin-GAL4 x UAS-RNAi line; control = progenitor): obp 83a
[16] = genotype (tubulin-GAL4 x UAS-RNAi line; control = progenitor): obp 83c
[17] = genotype (tubulin-GAL4 x UAS-RNAi line; control = progenitor): obp 93a
[18] = genotype (tubulin-GAL4 x UAS-RNAi line; control = progenitor): obp 99b
[19] = genotype (tubulin-GAL4 x UAS-RNAi line; control = progenitor): obp 56h
[20] = genotype (tubulin-GAL4 x UAS-RNAi line; control = progenitor): obp 58b

Row | SMILES | olfactory response index (Drosophila melanogaster [1]; [3]) | olfactory response index (Drosophila melanogaster [1]; [4]) | olfactory response index (Drosophila melanogaster [1]; [5]) | olfactory response index (Drosophila melanogaster [1]; [6]) | olfactory response index (Drosophila melanogaster [1]; [7]) | olfactory response index (Drosophila melanogaster [1]; [8]) | olfactory response index (Drosophila melanogaster [1]; [9]) | olfactory response index (Drosophila melanogaster [1]; [10]) | olfactory response index (Drosophila melanogaster [1]; [11]) | olfactory response index (Drosophila melanogaster [1]; [12]) | olfactory response index (Drosophila melanogaster [1]; [13]) | olfactory response index (Drosophila melanogaster [1]; [14]) | olfactory response index (Drosophila melanogaster [1]; [15]) | olfactory response index (Drosophila melanogaster [1]; [16]) | olfactory response index (Drosophila melanogaster [1]; [17]) | olfactory response index (Drosophila melanogaster [1]; [18]) | olfactory response index (Drosophila melanogaster [1]; [19]) | olfactory response index (Drosophila melanogaster [2]; [3]) | olfactory response index (Drosophila melanogaster [2]; [4]) | olfactory response index (Drosophila melanogaster [2]; [5]) | olfactory response index (Drosophila melanogaster [2]; [6]) | olfactory response index (Drosophila melanogaster [2]; [7]) | olfactory response index (Drosophila melanogaster [2]; [8]) | olfactory response index (Drosophila melanogaster [2]; [9]) | olfactory response index (Drosophila melanogaster [2]; [10]) | olfactory response index (Drosophila melanogaster [2]; [11]) | olfactory response index (Drosophila melanogaster [2]; [12]) | olfactory response index (Drosophila melanogaster [2]; [20]) | olfactory response index (Drosophila melanogaster [2]; [13]) | olfactory response index (Drosophila melanogaster [2]; [14]) | olfactory response index (Drosophila melanogaster [2]; [15]) | olfactory response index (Drosophila melanogaster [2]; [16]) | olfactory response index (Drosophila melanogaster [2]; [17]) | olfactory response index (Drosophila melanogaster [2]; [18]) | olfactory response index (Drosophila melanogaster [2]; [19])
1 | CC(=O)c1ccccc1 [acetophenone] | 0.629 ± 0.048 | 0.394 ± 0.035 | 0.26 ± 0.13 | 0.231 ± 0.17 | 0.419 ± 0.18 | 0.275 ± 0.14 | 0.265 ± 0.077 | 0.655 ± 0.15 | 0.332 ± 0.051 | 0.318 ± 0.13 | 0.578 ± 0.18 | 0.533 ± 0.14 | 0.745 ± 0.16 | 0.066 ± 0.075 | 0.242 ± 0.12 | 0.326 ± 0.023 | 0.657 ± 0.11 | 0.747 ± 0.024 | 0.69 ± 0.11 | 0.588 ± 0.13 | 0.67 ± 0.066 | 0.656 ± 0.078 | 0.503 ± 0.066 | 0.602 ± 0.057 | 0.801 ± 0.055 | 0.668 ± 0.1 | 0.629 ± 0.053 | 0.621 ± 0.061 | 0.562 ± 0.14 | 0.717 ± 0.05 | 0.45 ± 0.15 | 0.631 ± 0.082 | 0.69 ± 0.067 | 0.376 ± 0.15 | 0.489 ± 0.037
2 | CC(=O)OCCC(C)C [isoamyl acetate] | 0.156 ± 0.046 | 0.228 ± 0.095 | 0.362 ± 0.29 | 0.238 ± 0.1 | 0.237 ± 0.067 | 0.419 ± 0.15 | 0.373 ± 0.16 | 0.58 ± 0.23 | 0.192 ± 0.015 | 0.215 ± 0.071 | 0.173 ± 0.11 | 0.629 ± 0.17 | 0.339 ± 0.15 | 0.321 ± 0.13 | 0.343 ± 0.14 | 0.23 ± 0.083 | 0.348 ± 0.16 | 0.442 ± 0.16 | 0.707 ± 0.066 | 0.34 ± 0.095 | 0.625 ± 0.1 | 0.488 ± 0.25 | 0.665 ± 0.19 | 0.832 ± 0.067 | 0.497 ± 0.18 | 0.465 ± 0.13 | 0.583 ± 0.29 | 0.364 ± 0.2 | 0.471 ± 0.14 | 0.733 ± 0.07 | 0.594 ± 0.099 | 0.6 ± 0.054 | 0.702 ± 0.097 | 0.499 ± 0.14 | 0.659 ± 0.12
3 | CCC=O [propanal] | 0.408 ± 0.047 | 0.158 ± 0.045 | 0.029 ± 0.031 | 0.1 ± 0.017 | 0.165 ± 0.13 | 0.111 ± 0.025 | 0.0917 ± 0.11 | 0.119 ± 0.083 | 0.0926 ± 0.076 | 0.254 ± 0.19 | 0.0938 ± 0.037 | 0.498 ± 0.047 | 0.164 ± 0.14 | 0.238 ± 0.095 | 0.289 ± 0.13 | 0.112 ± 0.019 | 0.233 ± 0.08 | 0.637 ± 0.17 | 0.467 ± 0.19 | 0.4 ± 0.18 | 0.583 ± 0.12 | 0.523 ± 0.039 | 0.24 ± 0.21 | 0.479 ± 0.049 | 0.333 ± 0.22 | 0.572 ± 0.086 | 0.66 ± 0.036 | 0.625 ± 0.097 | 0.305 ± 0.24 | 0.611 ± 0.11 | 0.312 ± 0.14 | 0.662 ± 0.086 | 0.688 ± 0.087 | 0.461 ± 0.039 | 0.356 ± 0.19
4 | CC(C)=CCC/C(C)=C/CO [geraniol] | 0.228 ± 0.033 | 0.136 ± 0.091 | 0.0872 ± 0.11 | 0.0901 ± 0.081 | 0.177 ± 0.1 | 0.188 ± 0.086 | 0.174 ± 0.038 | 0.175 ± 0.023 | 0.0811 ± 0.02 | 0.0917 ± 0.055 | 0.114 ± 0.049 | 0.441 ± 0.039 | 0.159 ± 0.025 | 0.183 ± 0.099 | 0.412 ± 0.13 | 0.141 ± 0.11 | 0.197 ± 0.18 | 0.71 ± 0.16 | 0.492 ± 0.12 | 0.371 ± 0.15 | 0.367 ± 0.018 | 0.605 ± 0.03 | 0.581 ± 0.099 | 0.295 ± 0.025 | 0.468 ± 0.18 | 0.406 ± 0.12 | 0.504 ± 0.032 | 0.591 ± 0.17 | 0.19 ± 0.12 | 0.565 ± 0.091 | 0.442 ± 0.07 | 0.414 ± 0.034 | 0.593 ± 0.061 | 0.35 ± 0.23 | 0.406 ± 0.18
5 | CC(C)=CCCC(C)=CC=O (mixture of isomers) [citral] | 0.266 ± 0.06 | 0.226 ± 0.041 | 0.202 ± 0.06 | 0.17 ± 0.11 | 0.387 ± 0.092 | 0.0537 ± 0.02 | 0.186 ± 0.067 | 0.452 ± 0.042 | 0.215 ± 0.046 | 0.321 ± 0.11 | 0.166 ± 0.046 | 0.517 ± 0.0054 | 0.101 ± 0.099 | 0.292 ± 0.16 | 0.285 ± 0.083 | 0.0832 ± 0.075 | 0.226 ± 0.13 | 0.595 ± 0.02 | 0.674 ± 0.046 | 0.292 ± 0.12 | 0.474 ± 0.18 | 0.552 ± 0.055 | 0.195 ± 0.075 | 0.606 ± 0.034 | 0.639 ± 0.027 | 0.636 ± 0.17 | 0.642 ± 0.097 | 0.687 ± 0.15 | 0.409 ± 0.19 | 0.68 ± 0.086 | 0.479 ± 0.091 | 0.262 ± 0.091 | 0.536 ± 0.16 | 0.317 ± 0.01 | 0.66 ± 0.13
6 | OCCc1ccccc1 [2-phenylethanol] | 0.116 ± 0.078 | 0.0893 ± 0.051 | 0.0701 ± 0.021 | 0.0651 ± 0.059 | 0.163 ± 0.03 | 0.0222 ± 0.021 | 0.0551 ± 0.048 | 0.0672 ± 0.04 | 0.0379 ± 0.021 | 0.138 ± 0.096 | 0.125 ± 0.076 | 0.155 ± 0.067 | 0.132 ± 0.06 | 0.127 ± 0.051 | 0.135 ± 0.043 | 0.0352 ± 0.025 | 0.106 ± 0.049 | 0.396 ± 0.15 | 0.5 ± 0.2 | 0.117 ± 0.066 | 0.403 ± 0.12 | 0.526 ± 0.051 | 0.299 ± 0.11 | 0.367 ± 0.17 | 0.414 ± 0.076 | 0.128 ± 0.068 | 0.379 ± 0.17 | 0.381 ± 0.17 | 0.166 ± 0.08 | 0.258 ± 0.074 | 0.414 ± 0.058 | 0.437 ± 0.14 | 0.422 ± 0.2 | 0.0815 ± 0.14 | 0.258 ± 0.2
7 | CCOC(C)=O [ethyl acetate] | 0.36 ± 0.22 | 0.266 ± 0.16 | 0.417 ± 0.15 | 0.176 ± 0.084 | 0.311 ± 0.18 | 0.0854 ± 0.099 | 0.17 ± 0.14 | 0.364 ± 0.31 | 0.236 ± 0.099 | 0.326 ± 0.14 | 0.181 ± 0.14 | 0.324 ± 0.23 | 0.21 ± 0.068 | 0.255 ± 0.11 | 0.352 ± 0.12 | 0.15 ± 0.14 | 0.227 ± 0.13 | 0.677 ± 0.11 | 0.639 ± 0.27 | 0.507 ± 0.12 | 0.669 ± 0.04 | 0.709 ± 0.13 | 0.486 ± 0.2 | 0.3 ± 0.1 | 0.559 ± 0.26 | 0.629 ± 0.015 | 0.61 ± 0.14 | 0.513 ± 0.31 | 0.561 ± 0.091 | 0.502 ± 0.25 | 0.471 ± 0.087 | 0.572 ± 0.0067 | 0.541 ± 0.13 | 0.2 ± 0.11 | 0.479 ± 0.06
